Experiment [1] in a line: P. berghei load reduction in hepatocytes – cell-based, HepG2, luciferase luminescence, HepG2 viability, primary screen (AID 624349; in the data active means parasite load remaining mostly below about 12%, no sharp cut-off; inactive means mostly above about 10%;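 further: 100% = mean of DMSO negative control wells on the same plate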). The note with it: P. berghei liver stage in HepG2, luciferase luminescence, concentration not given here; parasite load remaining: stronger effect = lower value; viability: measured here: HepG2 viability without parasites.
Experiment [2] in a line: Wnt pathway potentiators raising nuclear beta-catenin – imaging, WNT3A-conditioned medium, mouse C2C12, NPC library, primary screen (AID 1117326; in the data active means nuclear beta-catenin stimulation mostly above about 4.2%, no sharp cut-off; inactive means mostly below about 10%). The note with it: stronger effect = higher value.
Experiment [3] is described as follows: stimulators of insulin release from INS-1E, primary screen, cell-based, 5 mM glucose, NPC library (AID 1117329;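 active means compound raises insulin release from rat beta cells at 5 mM glucose, no numeric limit stated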). The note with it: rat INS-1E insulin secretion, at 10 µM, stronger effect = higher value.
Experiment [4] is described as follows: growth inhibition of GSK3B-pretreated HCT116 cells – cell-based, CellTiter-Glo, 0.2 to 20 µM (AID 1117336;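 active means compounds lowering colon cancer cell viability after pretreatment blocking the GSK3B kinase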). The note with it: HCT116 viability after GSK3B inhibitor, at 20 µM, stronger effect = higher value.
Experiment [5] is described as follows: inhibition of endothelial tube formation, primary screen, imaging, VEGF stimulated, CD31 staining, tube area, NPC library (AID 1117340;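 active means compound that reduces growth-factor-driven endothelial tube area in a mixed cell culture, no cutoff stated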). The note with it: VEGF-stimulated ADSC/ECFC co-culture, at 10 µM, stronger effect = higher value.
Experiment [6] can be described thus: GLP1 release stimulators, primary, NCI-H716, NPC library (AID 1117341;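 active means compound raises GLP1 secretion from the human gut endocrine cells, with no numeric limit stated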). The note with it: NCI-H716 cells, at 10 µM, stronger effect = higher value.
Experiment [7] can be described thus: HCT116 colon cancer cell growth inhibition, primary screen, CellTiter-Glo luminescence, NPC library (AID 1117342;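 active means compounds that lower survival of HCT116 colon cancer cells in the luminescence readout, no numeric limit stated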). The note with it: at 20 µM (top of the series). (ATP-based viability assays read luminescence as a measure of living cells.)
Experiment [8] in a line: reduced SW480 viability measured with CellTiter-Glo, NPC library, primary (AID 1117343;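 active means compounds that lower viability of the colon cancer cells in the luminescence readout, with no numeric limit stated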). The note with it: CellTiter-Glo luminescence; at 20 µM (top of the series) unless noted.
A short description of experiment [9]: NPC library primary testing for decreased DLD-1 cell viability via CellTiter-Glo (AID 1117346;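 active means compounds that lower survival of DLD-1 colon cancer cells in the luminescence readout, no cutoff given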). The note with it: DLD-1 viability, CellTiter-Glo luminescence; at 20 µM (top of the series).
Experiment [10] is described as follows: viability loss with induced miR-34 in A549 – imaging, A549 dox-inducible miR-34, nuclei and caspase counts, primary screen (AID 1347080;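 active means compounds whose cell count with miR-34 switched on is under 0.7 times the count with it off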). The note with it: A549 miR-34 inducible, Hoechst nuclei count, 48 h.
A short description of experiment [11]: MELAS cybrid and Rieske KO viability enhancers – cell-based, MELAS cybrids, Rieske KO mouse fibroblasts, CellTiter-Glo, primary screen (AID 1508586).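 Further: z relative to plate mean and SD of compound and empty wells.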 The note with it: low glucose.
Experiment [12] can be described thus: galactose survival enhancers in mitochondrial complex I cybrids – cell-based, galactose medium, ATP luminescence, primary screen (AID 1645843;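 active means z-score of at least 1.8 in each of two replicates, scored against plate mean and spread of sample wells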;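 further: positive z means more ATP and so rescue of galactose-driven cybrid death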). The note with it: complex I mutant cybrid cells, 72 h, stronger effect = higher value.
Where [13] appears, read: stronger effect = lower value, cell number ratio, induced over uninduced.
Setting [14] is: measured here: relative caspase fold change +Dox/-Dox.
The mark [15] stands for this setting: measured here: total cells with miR-34 induction, stronger effect = lower value.
Where [16] appears, read: measured here: total cells without miR-34 induction.
Setting [17] is: MELAS cybrid survival, CellTiter-Glo 48 h, stronger effect = higher value.
The mark [18] stands for this setting: Rieske KO mouse fibroblast survival, CellTiter-Glo 72 h.

The term viability denotes a read-out of living cells in per cent, often relative to untreated cells.

Several values for one entry are separate records, joined by “and”; a condition that tells them apart may be missing. Equal values may be shown once. The source holds several records for some structures; these can differ, active in one and inactive in another. Activity calls are given as the source filed them.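 How the source made its calls, unless noted: active means mean z-score across replicates of 1.96 or higher in either the MELAS or the Rieske mutant cell line; inactive means the rest.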

Take `CC(C)Nc1cccnc1N1CCN(C(=O)c2cc3cc(NS(C)(=O)=O)ccc3[nH]2)CC1`: the parasite load remaining in [1] was 42.2% (inactive). Also, in [1], the viability is 102%. For the same molecule, the nuclear beta-catenin stimulation in experiment [2] (at 10 µM) is 0.8% (inactive); in [2] (stimulation, at 2 µM), -0.4%. Further, the insulin secretion stimulation in [3] was -1.5% (inactive). Moreover, the viability decrease in [4] was -11.6% (inactive). For the same molecule, in experiment [5], the tube area decrease was -1.5% (inactive). Besides, in experiment [6], the GLP1 secretion stimulation is 2.1% (inactive). Moreover, the inhibition of viability in [7] was 28.8% (inactive). Moreover, the results for the viability decrease (inhibition) in [8] and in [9] were 0.9% (inactive) and -21.2% (inactive), respectively. In addition, the fold change in experiment [10] (setting [13]) was 0.904 (inactive); in experiment [10] (setting [14]) it was 1.31. In addition, the cell count turned out to be 9200 in experiment [10] (setting [15]) and 10200 in experiment [10] (setting [16]). The z-score in experiment [11] (setting [17]) is 0.775 (inactive) and 1.98 (active); in experiment [11] (setting [18]), 0.201 and 1.19; in [12] it was 0.98 (inactive).
`CC(C=CC=C(C)C=CC1=C(C)CCCC1(C)C)=CC=CC=C(C)C=CC=C(C)C=CC1=C(C)CCCC1(C)C`: the nuclear beta-catenin stimulation was 1.5% (inactive) in experiment [2] (at 10 µM) and 1.5% in experiment [2] (stimulation, at 2 µM). Also, the insulin secretion stimulation in experiment [3] was 3.2% (inactive). The viability decrease in [4] is -39.2% (inactive). Further, the tube area decrease in experiment [5] is 5.4% (inactive). In experiment [6], the GLP1 secretion stimulation was 5.7% (inactive). Besides, in experiment [7], the inhibition of viability was 1.37% (inactive). For the same molecule, the viability decrease (inhibition) in experiment [8] is 19.1% (inactive); in [9], 3.2% (inactive). In addition, the figures for the fold change in experiment [10] (setting [13]) and in [10] (setting [14]) were 0.877 (inactive) and 0.984, respectively. The cell count in experiment [10] (setting [15]) came out at 7760; in [10] (setting [16]), 8840. Besides, the results for the z-score in experiment [11] (setting [17]) and in experiment [11] (setting [18]) were -0.304 (inactive) and 0.553, respectively.
Turning to `O=C(NCC1CN(c2ccc(N3CCOCC3=O)cc2)C(=O)O1)c1ccc(Cl)s1` (stereo unspecified), the nuclear beta-catenin stimulation in experiment [2] (at 10 µM) was 1.8% (inactive); in experiment [2] (stimulation, at 2 µM), -0.7%. In addition, the insulin secretion stimulation in experiment [3] is 0.5% (inactive). In experiment [4], the viability decrease is 55.9% (active). The tube area decrease in experiment [5] is -0.6% (inactive). In addition, the GLP1 secretion stimulation in [6] was -0.6% (inactive). Moreover, in [7], the inhibition of viability is 51.2% (active). Further, the viability decrease (inhibition) in [8] was -16% (inactive); in experiment [9], 9.9% (inactive). Further, the fold change in experiment [10] (setting [13]) was 0.99 (inactive); in [10] (setting [14]) it was 0.417. In addition, the cell count in experiment [10] (setting [15]) turned out to be 7630; in experiment [10] (setting [16]), 7700. For the same molecule, the z-score was -0.316 (inactive) in [11] (setting [17]) and -0.0771 in experiment [11] (setting [18]).
Regarding `Nc1c(CC(=O)O)cccc1C(=O)c1ccc(Br)cc1`, the nuclear beta-catenin stimulation is -0.1% (inactive) in experiment [2] (at 10 µM) and 0.4% in [2] (stimulation, at 2 µM). Also, the insulin secretion stimulation in [3] was 1.4% (inactive). Besides, the viability decrease in experiment [4] was 52.4% (active). Besides, in experiment [5], the tube area decrease is -4.7% (inactive). Also, the GLP1 secretion stimulation in experiment [6] is 0.3% (inactive). For the same molecule, in [7], the inhibition of viability is -13.5% (inactive). The viability decrease (inhibition) is 37.9% (inactive) in experiment [8] and 82.5% (active) in experiment [9]. Besides, the fold change is 0.937 (inactive) in experiment [10] (setting [13]) and 1.05 in experiment [10] (setting [14]). Further, the cell count in [10] (setting [15]) amounted to 8540; in [10] (setting [16]), 9120. Further, the z-score in [11] (setting [17]) is -0.257 (inactive); in experiment [11] (setting [18]), -0.191.
As to `CN1CCN(C2=Nc3ccccc3Sc3ccc(Cl)cc32)CC1`, in [1], the parasite load remaining was 45.5% (inactive). In addition, in experiment [1], the viability was 130%. Besides, the nuclear beta-catenin stimulation in experiment [2] (at 10 µM) is -0.4% (inactive); in [2] (stimulation, at 2 µM), -0.2%. In addition, the insulin secretion stimulation in experiment [3] was 16.1% (inactive). For the same molecule, the viability decrease in experiment [4] is 83.3% (active). The tube area decrease in experiment [5] was 39.2% (inactive). For the same molecule, the GLP1 secretion stimulation in [6] is 19% (inactive). Moreover, the inhibition of viability in experiment [7] was 79.7% (active). Moreover, the viability decrease (inhibition) in experiment [8] was 116% (active); in [9] it was 72.4% (active). The values for the fold change in experiment [10] (setting [13]) and in experiment [10] (setting [14]) were 0.882 (inactive) and 1.18, respectively. Also, the cell count in [10] (setting [15]) was 8380; in [10] (setting [16]), 9490. The z-score in [11] (setting [17]) is -0.876 (inactive); in experiment [11] (setting [18]), 0.707; in experiment [12], -0.54 (inactive).

The values are drawn from PubChem BioAssay.
